Reference: PubChem BioAssay (NCI)
The panel holds about 79,000 compounds, 15% with a hit somewhere; the sample as a whole holds those more often. The source made the active and inactive calls. Rule as the data show it: active = growth inhibition above about 70%; inactive = the rest.

Experiments:
[1] = NCI Yeast Anticancer Drug Screen. Data for the rad52 strain (AID 147);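 also: 0% = growth of vehicle-treated control cultures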; conditions: S. cerevisiae rad52 mutant growth inhibition, active compounds read high
How it was run: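 Here a repair-compromised yeast strain receives each compound; its growth is then quantified and normalised to vehicle-only controls.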

[2] = NCI Yeast Anticancer Drug Screen. Data for the wt1 strain (AID 149);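 also: 0% = growth of vehicle-treated wt1 cultures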; conditions: S. cerevisiae wt1 strain (SPY 50644) growth inhibition, active compounds read high
How it was run: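 The wt1 strain was treated with compounds, and growth was compared with vehicle-treated cultures to give inhibition.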

[3] = NCI Yeast Anticancer Drug Screen. Data for the rad50EPP+ strain (AID 151);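 also: 0% = growth of vehicle-treated control cultures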; conditions: S. cerevisiae rad50 mutant strain, active compounds read high
How it was run: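 Read-out is yeast growth inhibition relative to vehicle; cells used were the rad50EPP+ strain.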

[4] = NCI Yeast Anticancer Drug Screen. Data for the mgt1 strain (AID 153); conditions: S. cerevisiae mgt1 mutant growth inhibition, active compounds read high
How it was run: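 Measured: inhibition of mgt1 yeast growth by compound, normalized to vehicle-treated cultures.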

[5] = NCI Yeast Anticancer Drug Screen. Data for the rad50 strain (AID 155);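 also: 0% = growth of vehicle-only cultures of the same strain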; conditions: S. cerevisiae rad50 strain growth inhibition, active compounds read high
How it was run: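 Cells are treated with compound, grown, and their growth is then scored against vehicle-only cultures of the same repair-deficient yeast strain.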

[6] = NCI Yeast Anticancer Drug Screen. Data for the mec2-1 strain (AID 157); conditions: S. cerevisiae mec2-1 strain, active compounds read high
How it was run: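 Using mec2-1 yeast: add compound, measure growth, express inhibition versus vehicle-treated cultures.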

[7] = NCI Yeast Anticancer Drug Screen. Data for the rad14 strain (AID 159);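 also: 0% = growth of vehicle-treated control cultures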; conditions: S. cerevisiae rad14 strain growth inhibition, active compounds read high
How it was run: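 Readout: yeast growth inhibition, referenced to vehicle-only cultures. Strain bears a defined alteration in DNA damage repair.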

[8] = NCI Yeast Anticancer Drug Screen. Data for the sgs1 mgt1 strain (AID 161);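 also: 0% = growth of cultures given vehicle only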; conditions: S. cerevisiae sgs1 mgt1 strain, active compounds read high
How it was run: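 Percent growth inhibition was derived by comparing compound-exposed mutant yeast with vehicle-exposed cultures. The strain carries alterations in DNA damage repair.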

[9] = NCI Yeast Anticancer Drug Screen. Data for the CLN2oe strain (AID 163);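 also: 0% = growth of vehicle-only control cultures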; conditions: S. cerevisiae CLN2oe strain, active compounds read high
How it was run: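 Whole-cell yeast growth assay. A strain engineered for altered cell-cycle control received compound, and inhibition relative to vehicle-treated cultures was recorded.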

[10] = NCI Yeast Anticancer Drug Screen. Data for the cln2 rad14 strain (AID 165);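 also: 0% = growth equal to vehicle treated cultures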; conditions: S. cerevisiae cln2 rad14 strain, active compounds read high
How it was run: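 Yeast strain cln2 rad14, bearing defects in cell cycle control and DNA repair, serves as the test system; values reflect growth inhibition compared with vehicle.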

[11] = NCI Yeast Anticancer Drug Screen. Data for the bub3 strain (AID 167); conditions: S. cerevisiae bub3 mutant strain, active compounds read high
How it was run: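 Part of a panel of yeast mutants defective in DNA damage repair or cell cycle regulation. Each strain is grown with compound, and inhibition is calculated relative to solvent-treated cultures.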

[12] = NCI Yeast Anticancer Drug Screen. Data for the wt2 strain (AID 169);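 also: 0% = growth of vehicle-treated yeast cultures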; conditions: S. cerevisiae wt2 strain growth inhibition, active compounds read high
How it was run: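 Treated yeast vs. vehicle-treated yeast: growth inhibition determined.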

[13] = NCI Yeast Anticancer Drug Screen. Data for the mlh1 strain (AID 171);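 also: 0% = growth of vehicle-treated control cultures of the same strain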; conditions: S. cerevisiae mlh1 strain growth inhibition, active compounds read high
How it was run: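 A yeast strain with a defined genetic lesion serves as the test organism. Cultures receive compound or vehicle, and growth is measured.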

[14] = NCI Yeast Anticancer Drug Screen. Data for the sgs1 strain (AID 173);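 also: 0% = growth of vehicle-only control cultures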; conditions: S. cerevisiae sgs1 mutant, active compounds read high
How it was run: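 A genetically defined yeast mutant is incubated with the test compound, and its growth is compared to that of the same strain given vehicle.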

[15] = NCI Yeast Anticancer Drug Screen. Data for the mlh1 rad18 strain (AID 175); conditions: S. cerevisiae mlh1 rad18 strain growth inhibition, active compounds read high
How it was run: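 Steps: expose repair-defective yeast to compound; measure growth; express inhibition against vehicle-treated controls.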

[16] = NCI Yeast Anticancer Drug Screen. Data for the rad18 strain (AID 177); conditions: S. cerevisiae rad18 mutant growth inhibition, active compounds read high
How it was run: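 Measured value is growth inhibition of a yeast strain bearing a DNA repair alteration, referenced to vehicle-treated cells.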

[17] = at 5.0 µM (retest, dose inferred, filed as 0.5)
[18] = at 50.0 µM (retest, dose inferred, filed as 5.0)

Measured: growth inhibition

CCOC(=S)SSSC(=S)OCC
inactive: [1]; at 1.2 µM 4% | [1]; at 3.7 µM 17% | [2]; at 1.2 µM -3% | [2]; at 3.7 µM 3% | [2]; at 11.0 µM 31% | [3]; at 1.2 µM 18% | [3]; at 3.7 µM 51% | [4]; at 1.2 µM -1% | [4]; at 3.7 µM 6% | [4]; at 11.0 µM 31% | [4]; at 100.0 µM 56% | [5]; at 1.2 µM 7% | [5]; at 3.7 µM 19% | [5]; [17] 43% | [5]; at 50.0 µM 29.6% | [6]; at 1.2 µM -6% | [6]; at 3.7 µM -5% | [6]; at 11.0 µM 20% | [6]; at 50.0 µM 19.4% | [7]; at 1.2 µM 0% | [7]; at 3.7 µM 5% | [7]; at 11.0 µM 40% | [8]; [17] 9% | [8]; at 50.0 µM 41.2% | [9]; at 1.2 µM -2% | [9]; at 3.7 µM -1% | [9]; at 11.0 µM 18% | [9]; at 33.0 µM 57% | [10]; [17] 1% | [10]; at 50.0 µM -2.7% | [11]; at 1.2 µM -5% | [11]; at 3.7 µM -4% | [11]; [17] -3% | [11]; at 11.0 µM 36% | [11]; at 50.0 µM 50.4% | [12]; at 1.2 µM -1% | [12]; at 3.7 µM 0% | [12]; at 11.0 µM 33% | [13]; at 1.2 µM 3% | [13]; at 3.7 µM 7% | [13]; at 11.0 µM 41% | [14]; at 1.2 µM 0% | [14]; at 3.7 µM 9% | [14]; at 11.0 µM 56% | [15]; [17] 55% | [15]; at 50.0 µM 27.2% | [16]; at 1.2 µM 0% | [16]; at 3.7 µM 8% | [16]; at 11.0 µM 56%
active: [1]; at 11.0 µM 70% | [1]; at 33.0 µM 97% | [1]; at 100.0 µM 99% | [2]; at 33.0 µM 88% | [2]; at 100.0 µM 99% | [3]; at 11.0 µM 93% | [3]; at 33.0 µM 99% | [3]; at 100.0 µM 99% | [4]; at 33.0 µM 96% | [5]; at 11.0 µM 76% | [5]; at 33.0 µM 99% | [5]; [18] 99% | [5]; at 100.0 µM 99% | [6]; [17] 87% | [6]; at 33.0 µM 91% | [6]; [18] 100% | [6]; at 100.0 µM 99% | [7]; at 33.0 µM 96% | [7]; at 100.0 µM 99% | [8]; [18] 99% | [9]; at 100.0 µM 95% | [10]; [18] 92% | [11]; at 33.0 µM 95% | [11]; [18] 99% | [11]; at 100.0 µM 99% | [12]; at 33.0 µM 95% | [12]; at 100.0 µM 99% | [13]; at 33.0 µM 95% | [13]; at 100.0 µM 99% | [14]; at 33.0 µM 98% | [14]; at 100.0 µM 99% | [15]; [18] 99% | [16]; at 33.0 µM 98% | [16]; at 100.0 µM 99%
